Test results published in PubChem BioAssay AID651815 (National Center for Advancing Translational Sciences (NCATS), 2012).
Among all 2,100 compounds or so, about 1,100 (52%) were called active. Not shown: some 29% with an inconclusive outcome. The set was probably picked from earlier hits. The list shows a part of the results. A number with no mark means an inactive call. The call rests on the fitted dose curve; in most records, active means well fitted inhibition curve with a large enough effect; inconclusive means small, poorly fitted or top-dose-only effect; inactive means no such curve, though single readings can be large or run the other way.

target: DNA dC->dU-editing enzyme APOBEC-3F (Homo sapiens) (UniProt Q8IUX4); assay: qHTS for inhibitors of Vif-A3F interactions: Cherry picks counterscreen; conditions: HeLa A3F-eYFP/Vif cells, eYFP fluorescence, 24 h; series mostly up to 46.1 µM; activity, negative = inhibitor: at the top concentration; further: nearly all actives have a fitted effect of over 65% in size
Sequence (Q8IUX4 whole entry, looked up): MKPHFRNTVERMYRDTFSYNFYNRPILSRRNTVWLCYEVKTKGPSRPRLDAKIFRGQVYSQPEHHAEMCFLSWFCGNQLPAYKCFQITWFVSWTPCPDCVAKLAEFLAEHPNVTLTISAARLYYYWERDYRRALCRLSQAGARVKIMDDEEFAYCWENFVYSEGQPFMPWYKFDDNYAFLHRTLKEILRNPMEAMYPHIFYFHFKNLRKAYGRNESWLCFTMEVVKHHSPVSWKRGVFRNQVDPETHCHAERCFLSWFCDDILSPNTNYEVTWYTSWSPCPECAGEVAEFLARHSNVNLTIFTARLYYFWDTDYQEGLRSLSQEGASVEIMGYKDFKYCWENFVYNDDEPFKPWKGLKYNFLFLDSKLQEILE
Procedure, shortened: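 HeLa cells stably expressing A3F-eYFP and Vif, cultured overnight, then treated 24 h at 37 degrees C with compounds at several concentrations; yellow fluorescence (488 nm Ex/500-530 nm Em) imaged on Acumen; MG132 positive control.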
On the % scale 0 is the no-effect control and ±100 the full control effect; potency means the concentration at half of the fitted maximal effect.

Row | SMILES | Potency | activity, negative = inhibitor
1 | COc1ccc2nc(C)cc(SCC(=O)N/N=C/c3cccc4ccccc34)c2c1 | 6.27 µM (active) | –
2 | COc1cc(C(=O)N/N=C/C2CC=CCC2)cc(OC)c1OC (configuration not stated) | – | -4.4% [at 36.9 µM]
3 | N#CC1=C(S)N(c2ccc(F)cc2)C2(CCCCC2)NC1=O | – | 16.2%
4 | CN(/N=C/c1ccc(-c2ccc([N+](=O)[O-])cc2)o1)c1ccccc1 | 1.46 µM (active) | –
5 | COc1ccc2cc(C(=O)C3CCCN(Cc4ccccn4)C3)ccc2c1 (configuration not stated) | – | -1.67%
6 | CC(O)CN(CC(C)O)c1ccc2c(c1)Cc1cc([N+](=O)[O-])ccc1-2 (configuration not stated) | 2.31 µM (active) | –
7 | COc1cc(OC)c(OC)cc1/C=C1\CC(C)C/C(=C\c2cc(OC)c(OC)cc2OC)C1=O (configuration not stated) | 18.4 µM (active) | –
8 | N#C/C(=C\c1ccc([N+](=O)[O-])o1)c1nc2ccccc2[nH]1 | 8.2 µM (active) | –
9 | C/C(=N\NC(=S)NCc1ccccc1)c1cccs1 | – | 0.839%
10 | COc1cc(/C=C2\SC(=S)N(Nc3ncc(C(F)(F)F)cc3Cl)C2=O)ccc1O | 20.6 µM (active) | –
11 | O=C(O)c1cc(-c2ccc(/C=C3/SC(=S)N(Cc4ccccc4)C3=O)o2)ccc1Cl | 14.6 µM (active) | –
12 | O=S(=O)(Nc1nc2ccccc2nc1N1CCc2ccccc2C1)c1ccc(Br)cc1 | 23.1 µM (active) | –
13 | CCCN1C(=O)/C(=C\C=C2\N(CC)c3ccccc3C2(C)C)SC1=S | 2.59 µM (active) | –
14 | COc1ccc2c(C)cc(SCC#N)nc2c1 | 16.4 µM (active) | –
15 | Cc1ccc(S(=O)(=O)CCSc2nc(C)cc(C(F)(F)F)c2C#N)cc1 | 12.5 µM (active) | –
16 | CC(C)CCNC(=O)c1ccc2c(c1)NC(=O)C(CS(=O)(=O)Cc1cccc(Br)c1)N2 (configuration not stated) | – | -23.1%
17 | CN(C)c1ccc(/C=C/c2ccncc2)cc1 | 9.2 µM (active) | –
18 | O=C1/C(=C/c2ccc(O)cc2)SC(=S)N1Cc1cccnc1 | – | 8.88%
19 | COc1ccc(-c2n[nH]c3c2CN(C(=O)c2ccc(OC)c(OC)c2)CC3)cc1 | 4.44 µM (active) | –
20 | CCN(CC(=O)NCc1ccc(F)cc1)C(=O)/C=C/c1ccc(OC)c(S(=O)(=O)NC(C)C)c1 | 4.98 µM (active) | –
21 | Cc1ccc(CNC(=O)c2cccc(Nc3nc4ccccc4n4nnnc34)c2)cc1 | 20.6 µM (active) | –
22 | CCOc1ccccc1NC(=O)Cn1nnc(C(=O)NCc2cccs2)c1N | 1.46 µM (active) | –
23 | Cc1ccc(Cc2c(C3CCCCC3)nc3ccc(C)cn23)cc1 | – | -21.2% [at 36.9 µM]
24 | CCOC(=O)C(=Cc1ccc(-n2cncn2)cc1)C(=O)OCC | 7.9 µM (active) | –
25 | CC(Nc1oc(-c2ccc(COc3ccccc3)o2)nc1C#N)c1ccccc1 (configuration not stated) | – | -27.6%

Row | SMILES | Potency | activity, negative = inhibitor
26 | CC1=Nc2ccc(C)cc2/C1=C/c1c(N)n2oc(C)cc2nc1=O | 20.6 µM (active) | –
27 | O=C1c2cccc3c([N+](=O)[O-])c(O)cc(c23)C(=O)N1Nc1ccccc1 | 23.1 µM (active) | –
28 | CCN(CC)c1ccc(C=NNc2ccc([N+](=O)[O-])cn2)cc1 | 10.3 µM (active) | –
29 | c1ccc(-c2nccc(-c3ccc4c(c3)OCO4)n2)cc1 | 5.59 µM (active) | –
30 | Cc1cccc(CN2C(=O)N/C(=C/c3ccc(C)s3)C2=O)c1 | 12.5 µM (active) | –
31 | CCCCN1C(=O)/C(=C2/Sc3ccccc3N2C)S/C1=N\c1ncn[nH]1 | 20.6 µM (active) | –
32 | Cc1cc(=O)oc2cc(OCC(=O)N3c4ccccc4CC3C)ccc12 (configuration not stated) | 3.53 µM (active) | –
33 | CCOc1ccc(NC(=O)N2CC=C(c3c[nH]c4ccccc34)CC2)cc1 | 2.59 µM (active) | –
34 | COc1ccc(C(=O)N/N=C/c2ccccc2OC(=O)c2ccccc2)cc1 | 3.96 µM (active) | –
35 | O=C(NC1CC1)c1cccc2c1C(=O)c1ccc(N3CCC(Cc4ccccc4)CC3)cc1S2(=O)=O | 18.4 µM (active) | –
36 | Cc1ccc(C)c(NC(=O)Cn2cc(S(=O)(=O)Cc3cccc(Cl)c3)c3ccccc32)c1 | 6.51 µM (active) | –
37 | CCN(CC)c1ccc(/C=C/c2ccccn2)cc1 | 20.6 µM (active) | –
38 | CN(C)C=Nc1c(Br)cc(Br)c2nonc12 | 9.2 µM (active) | –
39 | O=C(NC(=S)N1CCc2ccccc21)c1ccco1 | – | -3.14%
40 | Cc1cccc(N2CCN(Cc3cn(C)nc3-c3ccccc3F)CC2)n1 | 6.27 µM (active) | –
41 | CCOC(=O)c1cc2n(c1N)-c1ccccc1C2=O | 18.4 µM (active) | –
42 | COc1ccc2c(c1)c1nc3ccccc3nc1n2Cc1ccc(OC)c(OC)c1 | 18.4 µM (active) | –
43 | O=C1NC(=Nc2ccc(O)cc2)S/C1=C/c1ccco1 | 12.5 µM (active) | –
44 | Cc1cc(NC(=O)CSc2nc(-c3cccs3)nc3ccccc23)no1 | 0.994 µM (active) | –
45 | Cc1cc(C)c(C(=O)N(CCN(C)C)CC2CCCN(Cc3ccccc3F)C2)o1 (configuration not stated) | – | -1.53%
46 | CCOc1ccc(Cn2c3ccc(OC)cc3c3nc4ccccc4nc32)cc1 | 18.4 µM (active) | –
47 | CCOc1cc(-c2nnc(SCC(=O)NCc3ccccc3)nc2-c2ccc(OC)c(OCC)c2)ccc1OC | 2.31 µM (active) | –
48 | CN(NC(=O)c1ccccc1)c1nc2ccccc2nc1C(F)(F)F | 3.96 µM (active) | –
49 | O=C(Nc1ncc(Cc2ccc(SC(F)F)cc2)s1)c1ccccc1 | 2.23 µM (active) | –
50 | COc1cccc(C(=O)Nc2ncc3c(n2)CC(c2ccc(OC)cc2OC)CC3=O)c1 (configuration not stated) | 11.2 µM (active) | –

Row | SMILES | Potency | activity, negative = inhibitor
51 | Cc1ccc(NC(=S)Nc2ccccn2)c(C)c1 | – | 1.93%
52 | Cc1cc(N(C)C)c(C)cc1/C=C/c1ccnc2ccccc12 | 8.2 µM (active) | –
53 | COc1ccc(S(=O)(=O)NN(C)c2nc(C(F)(F)F)nc3ccccc23)cc1 | 11.2 µM (active) | –
54 | COc1cc(NC(=O)C2=C(N3CCOCC3)/C(=C\c3ccc(N(C)C)cc3)CCC2)cc(OC)c1OC | 5.59 µM (active) | –
55 | Fc1ccc(COc2ccc3ccccc3c2CNc2nn[nH]n2)cc1 | 19.8 µM (active) | –
56 | Cc1cccc(Cn2c(=O)n(CCCC(=O)NCc3ccco3)c(=O)c3ccccc32)c1 | 8.86 µM (active) | –
57 | COc1cc(OC)c(OC)cc1/C=C1\Oc2cc(OCC(=O)N3Cc4ccccc4C[C@H]3C(=O)O)ccc2C1=O | 1.84 µM (active) | –
58 | CCCCn1c(N)c(N(CC(C)C)C(=O)Cc2ccc(S(=O)(=O)N3CCOCC3)s2)c(=O)[nH]c1=O | 16.4 µM (active) | –
59 | CN[C@H]1CCc2cc(OC)c(OC)c(OC)c2-c2ccc(N(C)CC(OC)OC)c(=O)cc21 | 2.8 µM (active) | –
60 | O=C(O)c1ccc(NS(=O)(=O)c2cccc(C(=O)Nc3ccccc3[N+](=O)[O-])c2)cc1 | – | -7.28% [at 36.9 µM]
61 | O=S(=O)(Nc1nc2ccccc2nc1N1CCN(c2ccccc2)CC1)c1ccc(F)cc1 | 18.4 µM (active) | –
62 | Nc1ccc2nc(-c3ccccc3)c(-c3ccccc3)nc2c1 | – | -17.6% [at 36.9 µM]
63 | O=C(NNc1ncc(C(F)(F)F)cc1Cl)c1c(Cl)cccc1Cl | 4.44 µM (active) | –
64 | N#CC1=C(N)Oc2cc(N)ccc2C1c1cccc(F)c1 (configuration not stated) | 2.5 µM (active) | –
65 | COc1cc(/C=C(\C#N)c2nc3ccc(C)cc3[nH]2)ccc1OC(C)C | 20.6 µM (active) | –
66 | Cc1c(/C=N\NC(=O)c2cc3ccccc3o2)c2ccccc2n1C | 5.59 µM (active) | –
67 | CC(C)n1cc(/C=C/c2cc[n+](C)cc2)c2ccccc21 | 0.0559 µM (active) | –
68 | CN1/C(=C\C=C2/SC(=S)NC2=O)C(C)(C)c2ccccc21 | 3.96 µM (active) | –
69 | CCOC(=O)COn1c(=O)c(-c2ccc(Br)cc2)[n+]([O-])c2ccccc21 | – | -17.5%
70 | Cc1ccc(-c2ccc(/C=N/NC(N)=S)o2)cc1 | – | -1.63%
71 | CN(C)c1ccc(/C=C(/C(=O)c2ccc(Cl)cc2Cl)n2cncn2)cc1 | 14 µM (active) | –
72 | CCCC(=O)NC1=C(Cl)C(=O)c2ccccc2C1=O | – | 33.8%
73 | CC(C)NC(=S)N/N=C/c1sc(N2CCCCC2)nc1-c1cccs1 | – | -29.2%
74 | COc1ccc(-c2cc(-c3nnc(COC(=O)c4ccncc4)o3)c3ccccc3n2)cc1OC | – | 4.55%
75 | COc1cccc(-c2ccc3c(N)c(C(=O)c4ccc(Cl)cc4)sc3n2)c1 | 16.4 µM (active) | –

Row | SMILES | Potency | activity, negative = inhibitor
76 | Cc1cc(NC(=O)CSc2nc3c(C)cccc3cc2C#N)no1 | 6.51 µM (active) | –
77 | CCc1ccc(-c2cc(C(F)(F)F)n3nc(C(=O)Nc4cnn(Cc5ccc(C)cc5)c4)cc3n2)s1 | 16.4 µM (active) | –
78 | O=c1[nH]c(NCc2ccco2)nnc1Cc1ccccc1Cl | 12.5 µM (active) | –
79 | COc1ccccc1OCC(=O)N/N=C/C=C/c1ccc([N+](=O)[O-])o1 | 16.4 µM (active) | –
80 | O=C(C[C@@H]1C/C=C/CC[C@H](Cc2ccc(F)cc2)C(=O)OC[C@@H](Cc2ccccc2)NC1=O)N[C@H](CO)Cc1ccccc1 | 16.4 µM (active) | –
81 | CC(/C=C/c1ccc(N(C)C)cc1)=N\N=C(/N)SC1CC(=O)N(c2ccc(C(=O)O)cc2)C1=O (configuration not stated) | – | -28.3%
82 | N#CCC(=O)N/N=C/c1ccc(N2N=C(c3ccccc3)CC2c2ccccc2)cc1 (configuration not stated) | 16.4 µM (active) | –
83 | N#Cc1ccc(/C=C\c2nccc3c2[nH]c2ccccc23)cc1 | 15.8 µM (active) | –
84 | COCCCNC(=S)N/N=C/c1cccc(OC)c1O | – | -2.88%
85 | CCCCN1C(=O)/C(=C/C=C2/CC(C)(C)CN2C)SC1=S | – | 21.9% [at 36.9 µM]
86 | CN(C)c1ccc(/C=C/C(=O)c2ccc(O)cc2)cc1 | 4.61 µM (active) | –
87 | CNCC(O)Cn1c2c(c3ccccc31)CCCC2 (configuration not stated) | – | -7.5% [at 36.9 µM]
88 | COc1cc(/C=C2\SC(=S)N(NC(=O)c3ccccc3OC)C2=O)ccc1O | – | -11.7%
89 | CC(=O)c1c(C)[nH]c(C(=O)Nc2ccc(Cl)cc2F)c1C | – | -0.176%
90 | CCS(=O)(=O)Nc1cccc(C2=NN(C(=O)c3ccco3)C(c3ccco3)C2)c1 (configuration not stated) | 11.2 µM (active) | –
91 | CCOc1ccc(-n2nnnc2SCC(=O)c2ccccc2)cc1 | 15.8 µM (active) | –
92 | CCOC(=O)N1CCC(Nc2nc3ccccc3nc2NS(=O)(=O)c2ccc(Cl)cc2)CC1 | 23.1 µM (active) | –
93 | COc1ccc(-c2ccc3c(c2)S(=O)(=O)c2cccc(C(=O)NCCOc4ccccc4)c2C3=O)cc1OC | 14 µM (active) | –
94 | O=C(COc1ccccc1)NC(=S)Nc1cccc2c(O)cccc12 | – | -26.3% [at 36.9 µM]
95 | COc1ccc(NC(=O)c2c(Cl)n(C)c3ccccc23)cc1 | 14 µM (active) | –
96 | CCN1CCc2c(sc(-n3cccc3)c2C(C)NC(=O)Nc2ccc(C(=O)OC)cc2)C1 (configuration not stated) | – | 8.59%
97 | COc1cc(/C=C(\C#N)c2nc3ccccc3[nH]2)ccc1O | – | 32.8%
